Screening data from PubChem BioAssay.
HP1b chromo inh = HTS for Inhibitors of HP1-beta Chromodomain Interactions with Methylated Histone Tails | Chromobox protein homolog 1 (Homo sapiens), P83916 | actives 0.56% (n = 390,000) | Potency, µM (highest dose often 114 µM), for the others: at the top dose activity change, negative = inhibition, usual class: inhibitors | AlphaScreen HP1-beta / biotin-H3K9me3 peptide binding; further: nearly all actives have a fitted effect of over 70% in size
Target sequence (P83916 whole entry, looked up): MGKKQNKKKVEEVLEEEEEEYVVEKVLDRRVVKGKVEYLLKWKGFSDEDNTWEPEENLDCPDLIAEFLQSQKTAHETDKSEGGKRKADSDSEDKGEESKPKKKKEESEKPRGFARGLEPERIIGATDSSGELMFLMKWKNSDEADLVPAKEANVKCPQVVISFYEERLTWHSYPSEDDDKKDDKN
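AlphaScreen: HP1-beta (50 nM) preformed 30 min with biotin-H3(1-18)K9me3 peptide (50 nM) in PBS pH 7.4, 0.01% Tween-20. Compound added for 30 min at RT, then streptavidin donor/nickel chelate acceptor beads (10 ug/mL) for 30 min.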
JMJD2A Tudor = qHTS Assay for Inhibitors of JMJD2A-Tudor Domain; AID 504339, 2011; AlphaScreen JMJD2A-Tudor / H3K4me3 peptide binding; actives 4.4% (n = 390,000); Potency, µM (doses to about 114 µM), inactives show top-dose activity change, negative = inhibition, most hits filed as inhibitors; further: on the % scale 0 is the no-effect control and ±100 the full control effect; nearly all actives have a fitted effect of over 50% in size
BAZ2B inh = qHTS Assay for Inhibitors of BAZ2B; AlphaScreen BAZ2B-H3K14Ac peptide displacement; Potency, µM (doses to about 114 µM), for inactives: top-dose activity change, negative = inhibition, most hits filed as inhibitors; actives 4.4% (n = 360,000); AID 504333, 2011; further: on the % scale 0 is the no-effect control and ±100 the full control effect; nearly all actives have a fitted effect of over 60% in size
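AlphaScreen luminescence quantifies BAZ2B engagement of H3K14Ac peptide; the protein and biotinylated peptide are both at 50 nM final, buffer PBS pH 7.4 with 0.01% Tween-20, all steps at room temperature.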
Sfp PPTase inh = qHTS Assay for Inhibitors of Bacillus subtilis Sfp phosphopantetheinyl transferase (PPTase); 4'-phosphopantetheinyl transferase ffp (Bacillus subtilis), Q9F4F7; Biochemical Sfp PPTase activity, qHTS; Potency, µM, without a hit: largest response in the series, negative = inhibition, usual class: inhibitors; actives 3.5% (n = 310,000);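 further: the enzyme is Sfp with the accession as filed and its product quenches rhodamine fluorescence; 0% = enzyme reaction without inhibitor and -100% = no enzyme wells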
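Compounds were incubated with enzyme (final 15 nM) for 15 min at room temperature before substrate addition started the reaction. Fluorescence at 525 nm excitation, 598 nm emission was recorded immediately and after 30 minutes.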
G9a block = qHTS Assay for Inhibitors of Histone Lysine Methyltransferase G9a; G9a H3K9 monomethylation, AlphaScreen, 2 h; Potency, µM (highest dose often 102 µM), without a hit: at the highest dose activity, negative = inhibition, actives largely listed as inhibitors; actives 8.8% (n = 350,000); further: on the % scale 0 is the no-effect control and ±100 the full control effect; nearly all actives have a fitted effect of over 75% in size
Target sequence (Q96KQ7 913-1193 limits assumed): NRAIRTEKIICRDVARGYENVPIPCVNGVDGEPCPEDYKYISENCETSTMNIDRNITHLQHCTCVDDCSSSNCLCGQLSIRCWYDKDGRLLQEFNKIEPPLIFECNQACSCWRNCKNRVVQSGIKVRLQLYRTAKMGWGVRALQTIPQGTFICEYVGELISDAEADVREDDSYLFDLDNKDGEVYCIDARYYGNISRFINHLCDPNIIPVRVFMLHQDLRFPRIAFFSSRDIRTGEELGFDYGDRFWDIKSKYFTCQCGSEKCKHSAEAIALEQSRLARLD
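Readings reflect AlphaScreen signal from monomethyl-H3K9 antibody detection. HMT at 20 nM; substrate b-H3K9 500 nM; cofactor SAM 20 uM; 2 h RT reaction; compounds tested as titrations in qHTS with 15 min preincubation.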
Starred values were filed as active, the others as inactive; u = inconclusive; x = not tested or not shown; [ ] = remark or other dose. Rows were chosen to be rich in hits. Some 12% of all compounds tested hit in one or more screens of this group. The call rests on the fitted dose curve; in most records, active means well fitted curve in the direction sought with a large enough effect; inconclusive means small, poorly fitted or top-dose-only effect, or another doubt; inactive means no such curve, though single readings can be large; an effect the other way counts as inactive or inconclusive. Potency means the concentration at half of the fitted maximal effect.

SMILES	HP1b chromo inh	JMJD2A Tudor	BAZ2B inh	Sfp PPTase inh	G9a block
CCOc1ccc(NC(=O)CSc2cn[nH]n2)cc1	39%	-4%	9%	x	-14%
Cc1ccc(CNC(=O)[C@H]2C[C@@H]2[C@H](NP(=O)(c2ccccc2)c2ccccc2)c2ccccc2)o1	30%	-11%	u	35µM*	50µM*
CCCC(=O)Nc1nnc(S(=O)(=O)N(CC)c2ccccc2)s1	34%	7%	-9%	7%	-7%
COc1ccc(C(=O)n2cnnc2N)cc1	21%	-10%	-9%	6%	u
COC(=O)C1=C2SC(C)C(=O)N2C(N)=C(C#N)C1c1cc(OC)c(OC)c(OC)c1 (centres undefined)	33%	0%	-7%	35µM*	u
COCC(=O)NNS(=O)(=O)c1ccccc1[N+](=O)[O-]	29%	-15%	-8%	3%	18µM*
Cc1ccc(NC(=O)/C=C/c2ccco2)cc1F	u	-35%	u	x	13µM*
CC1CC(C)CN(S(=O)(=O)CCNC(=O)c2ccccc2)C1 (centres undefined)	13%	-11%	6%	x	-31%
CCOc1ccc2[nH]c3c(c2c1)CNCC3	-12%	u	-35%	8%	71µM*
Cn1c(N)c(Sc2ccc([N+](=O)[O-])cc2)c(=O)n(C)c1=O	10%	u	-14%	14%	9%
COC(=O)c1cc(NCc2c(F)cccc2Cl)ccc1N1CCOCC1	23%	-22%	-34%	-26%	-2%[2.33 µM]
COc1ccc(CCC(=O)Nc2cccc(Cl)c2)cc1	43%	1%	15%	6%	18%[59 µM]
Cc1cccc(NC(=S)NNC(=O)c2ccc3c(c2)OCO3)c1	25%	-24%	-10%	3%	45µM*
Cc1nc(SCc2ccc(Cl)c(Cl)c2)n[nH]1	34%	-10%	1%	13%	16%
COc1ccccc1NS(=O)(=O)c1ccc2oc(SC(C)C(=O)N3CCNC3=O)nc2c1 (centres undefined)	12%	-13%	-2%	x	-4%[2.33 µM]
COCCn1c(C)cc(C(=O)COC(=O)c2ccc3ncsc3c2)c1C	-32%	u	56µM*	6%	6%[12.7 µM]
COc1cc(-c2nc(-c3ccc4c(c3)-c3ccccc3S4(=O)=O)c(-c3ccccc3)[nH]2)cc(OC)c1OC	18%	-28%	-2%	0%	45µM*
O=C/C(=C\Nc1ccccn1)c1nc2ccccc2o1	9%	40µM*	79µM*	-20%	1%[59 µM]
CN(CC(=O)Nc1ccc(N2CCOCC2)cc1)C(=O)CCc1cc(C(C)(C)C)c(O)c(C(C)(C)C)c1	-17%	u	50µM*	x	0%[0.501 µM]
COc1ccc(C2=Nn3c(nnc3-c3cc(C)[nH]n3)SC2)cc1	2%	-9%	-9%	11%	-32%
NC(=O)CSc1nnc(COc2ccccc2)n1C1CCCCC1	25%	-4%	6%	-14%	-4%[12.7 µM]
Clc1ccc(-c2nc(/C=N/N3CCOCC3)c3ccccn23)cc1	-12%	u	x	-14%	28µM*
CC1(C)CC(NS(=O)(=O)c2ccc(Cl)cc2)CC(C)(C)N1	25%	-5%	-2%	7%	9%
O=c1[nH]c2ccsc2c(=O)n1-c1ccc(F)cc1	3%	-10%	3%	16%	7%[2.33 µM]
CC(NC(=O)NNC(=O)c1ccncc1)(C(F)(F)F)C(F)(F)F	25%	-2%	-29%	-16%	-26%
SMILES	HP1b chromo inh	JMJD2A Tudor	BAZ2B inh	Sfp PPTase inh	G9a block
O=c1[nH]c2ccc(S(=O)(=O)Nc3ccccc3O)cc2[nH]1	19%	-8%	-32%	-6%	2.2µM*
NC1=C(Cl)C(=O)c2ccc(S(N)(=O)=O)cc2C1=O	3%	-16%	x	x	x
O=C(Nc1ccc2ccccc2c1)[C@@H]1C[C@H]1[C@@H](NP(=O)(c1ccccc1)c1ccccc1)c1ccccc1	23%	-27%	-33%	18%	50µM*
NNc1nnc(-c2ccccc2)c(-c2ccccc2)n1	4%	u	79µM*	-23%	u
Cc1nnsc1C(=O)N/N=C/c1ccc2ccccc2c1O	13%	u	1.4µM*	6%	40µM*
Clc1ncnc2c1oc1ccccc12	58%	-2%	8%	14%	20%[59 µM]
CN(C)S(=O)(=O)c1cc(NC(=O)CN2CCNC(=O)C2)ccc1Cl	24%	-10%	2%	1%	11%[59 µM]
Cn1nc(C(=O)Nc2ccccc2)c2c1-c1ccccc1S(=O)(=O)C2	34%	4%	-12%	32%	40%
COc1ccc(C2CC(c3cccs3)=NN2S(C)(=O)=O)cc1OC (centres undefined)	17%	3%	-9%	13%	x
COc1ccc(N(CC(=O)N2CCCCCC2)S(C)(=O)=O)cc1Cl	32%	-14%	23%	14%	x
Cc1ccc(C2=CC(c3ccc(C)cc3)n3ncnc3N2)cc1 (centres undefined)	56%	-17%	x	x	x
NC(=NCc1ccc2c(c1)OCO2)NC(=O)c1ccccc1	-22%	u	40µM*	u	u
Cc1ccc(C(=O)Nc2ccc(C(=O)N/N=C/c3cccnc3)cc2)cc1	u	u	-34%	-5%	79µM*
COCCN(C(=O)c1ccc(OCC(C)C)cc1)c1c(N)n(Cc2ccccc2)c(=O)[nH]c1=O	12%	-8%	-1%	x	35µM*
N#CC1=C(O)C(c2ccccc2)n2c1nc(=O)c1ccccc12 (centres undefined)	30%	-20%	u	-2%	25µM*
CCc1cc(=O)oc2cc(C)c(CN3CCCC3)c(O)c12	-51%	20µM*	18µM*	89µM*	45µM*
CCN1CCN(c2cc(C)c3cc(NC(=S)N4CCCC(C)C4)ccc3n2)CC1 (centres undefined)	-22%	u	-29%	8%	45µM*
CCN(C(=O)CSc1nnnn1-c1ccccc1)c1c(N)n(Cc2ccccc2)c(=O)[nH]c1=O	36%	-13%	-6%	-19%	13µM*
C/C(=N\Nc1nc2ccccc2s1)c1ccc(Br)s1	-11%	u	u	9%	35µM*
COCc1ccc(-c2c(-c3ccsc3)sc3ccccc23)cc1	108%	84%	12%	x	10%[0.501 µM]
CCOC(=O)CN1CC23C=CC(O2)C(C(=O)NCc2ccc(F)cc2)C3C1=O (centres undefined)	57%	0%	-2%	17%	22µM*
CC(C)(CC(=O)O)CC(=O)N1CCCN(c2nccc(C(F)(F)F)n2)CC1	52%	0%	-4%	7%	-2%[0.501 µM]
